An excerpt weighted towards active compounds, which were near 19% of everything screened.
HT1080-NT tox – kills 2HG-producing HT-1080-NT fibrosarcoma cells; HT-1080-NT fibrosarcoma viability, CellTiter-Glo ATP luminescence, 48 h; Potency, µM (series often up to 46.1 µM), inactives show at the highest dose activity, negative = less viability, usual class: cytotoxic; 360,000 compounds, 1.6% hits; AID 686970;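 note: NT is the 2HG producing partner of a matched IDH1 knockdown line; potency is the fitted concentration of half-maximal effect; 0% = DMSO-treated cells and -100% = media-only wells without cells; nearly all actives have a fitted effect of over 55% in size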
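HT-1080-NT fibrosarcoma cells (2HG-overproducing), 750 cells/well in RPMI with 5% FBS, dosed after 2 h and incubated 48 h at 37C. CellTiter-Glo luminescence normalized to DMSO and no-cell wells; concentration-response curves fitted and classed.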
DT40 TDP1 CPT – growth inhibition of DT40 Tdp1-/-;hTDP1 cells with camptothecin (screen for TDP1 inhibitors) | AID 686979 | 420,000 compounds, 12% hits | chicken DT40 Tdp1-/-;hTDP1 cells + 20 nM CPT, ATP luminescence, 48 h | Potency, µM (top dose mostly 46.2 µM), for the others: at the top dose activity change, negative = growth inhibition, actives largely listed as inhibitors; note: potency is the fitted concentration of half-maximal effect; nearly all actives have a fitted effect of over 55% in size
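Chicken DT40 Tdp1-/- cells stably complemented with human TDP1 were seeded at 400 cells/well in medium containing 20 nM camptothecin, exposed to pin-transferred compounds, and grown at 37 °C for at least 48 hr. Viability was read as ATP luminescence.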
TDP1 cell noCPT – qHTS for Inhibitors of human tyrosyl-DNA phosphodiesterase 1 (TDP1): qHTS in cells in absence of CPT. DT40 Tdp1-/- hTDP1 cells, no CPT, ATP luminescence, 48 h. Potency, µM (top dose mostly 46.2 µM), without a hit: at the highest dose activity change, negative = growth inhibition, hits mostly inhibitors. 420,000 compounds, 15% hits; note: potency is the fitted concentration of half-maximal effect; nearly all actives have a fitted effect of over 55% in size
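No-CPT arm: Tdp1-/-;hTDP1 DT40 cells (400/well) plus compounds, incubated ≥48 hr at 37 °C. Readout CellTiter-Glo luminescence.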
ELG1 DNA repair – inhibitors of ELG1-dependent DNA repair in HEK293T cells; Potency, µM (top dose mostly 46.1 µM), for inactives: at the top dose activity change, negative = inhibition, actives largely listed as inhibitors; 330,000 compounds, 2.3% hits; HEK293T ELG1-luciferase reporter, luminescence, 16 h; DNA damage induced by 5-fluorouridine; note: potency is the fitted concentration of half-maximal effect; nearly all actives have a fitted effect of over 55% in size
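Quantitative HTS, concentration-response format. 2,000 cells/well co-treated with 5-fluorouridine and compound, 16 hr in 5% CO2 at 37 °C; ONE-Glo luminescence read after 30 min.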
HT1080 IDH1KD tx – HT-1080 IDH1 knockdown cell toxicity (counter line); Potency, µM (doses to about 46.1 µM), for inactives: at the top dose activity, negative = toxicity, usual class: cytotoxic; HT-1080 IDH1 knockdown viability, ATP luminescence, 48 h; 360,000 compounds, 2% hits;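 note: potency is the fitted concentration of half-maximal effect; 0% = DMSO wells and -100% = cell-free medium wells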
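After a 2 h attachment period, IDH1KD HT-1080 cells took pin-transferred compound for 48 h at 37 °C; ATP-based luminescence after 10 min room-temperature reagent incubation reported viability.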
IL-1B inflam inh – inhibitors of inflammasome signaling (IL-1 beta secretion) | 360,000 compounds, 4.7% hits | activity change, % at 57.5 µM | AID 743279 | THP-1 LPS/ATP IL-1B secretion, AlphaLISA, 16 h; active compounds read low; in the data active = activity change below about -50%; inconclusive = mostly about -30% to -49%
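Secreted IL-1B measured by AlphaLISA bead assay after 16 h compound exposure of THP-1 cells; compounds (final up to 57.5 uM) added 1 h before LPS (250 ng/mL) and ATP (1.25 mM) stimulation; lower signal means less secretion.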
Numbers without * were called inactive; ? = inconclusive; nt = no result given. Unless noted, calls come from the whole dose curve; as a rule, active = well fitted curve in the direction sought with a large enough effect; inconclusive = small, poorly fitted or top-dose-only effect, or another doubt; inactive = no such curve, though single readings can be large; an effect the other way counts as inactive or inconclusive. Unless noted, % is set by controls: 0 for no effect and ±100 for the full control effect.

SMILES	HT1080-NT tox	DT40 TDP1 CPT	TDP1 cell noCPT	ELG1 DNA repair	HT1080 IDH1KD tx	IL-1B inflam inh
Cc1ccc(C)c(NS(=O)(=O)c2cc(C(=O)NCCSC3CCCCC3)ccc2C)c1	?	?	23.1µM*	20.6µM*	?	?
CC(C)c1cc(CNC(=O)c2cc(COc3cncc(Cl)c3)on2)on1	-3.8%	?	18.4µM*	?	0.1%	-8.6
O=C(Nc1cccc(C(F)(F)F)c1)c1ccc(-n2cncn2)nc1	22.7%	17.2%	-19.3%	?	9.9%	-4.9
O=C(CNc1ccccc1F)Nc1cc(S(=O)(=O)N2CCCCC2)ccc1Cl	-14.3%	-29.6%	-27.2%	-22.3%	-0.9%	10.2
CC(=O)c1ccc(C(=O)N(Cc2cccnc2)c2nc3c(C)c(C)ccc3s2)cc1	nt	23.1µM*	16.4µM*	nt	nt	nt
CC1CCC2(C(=O)O)CCC3(C)C(=CCC4C3(C)CCC3[C@@]4(C)CC(O)C(O)[C@@]3(C)CO)C2C1C (stereo partly specified)	nt	3.8%	-14.6%	nt	nt	nt
C=CCN(C(=O)CCC(=O)O)C1CC(=O)N(c2ccc(OCCC)cc2)C1=O (stereo unspecified)	14.4%	23.1µM*	25.9µM*	1.3%	16.9%	5.3
NC(=O)c1nsc(C(=O)N(CC(=O)NC2CCCCC2)c2ccc(Cl)cc2)c1N	-17.1%	?	?	-5.5%	-3.2%	2.9
NC(=O)c1sc2nc3c(c(-c4ccc(Cl)cc4)c2c1N)CCCC3	?	?	?	?	?	-17.3
O=C(Nc1ccccc1C(=O)O)c1cc(S(=O)(=O)N2CCCCC2)c(Cl)cc1Cl	-3.1%	23.1µM*	11.6µM*	?	-1.0%	27.5
COc1ccc(-c2nc3ccccc3c(=O)n2NC(=O)Cc2ccccc2)cc1	3.8%	-9.1%	-23.7%	0.2%	4.2%	20.0
c1ccc(COc2cccc(-c3cc4nc(NCCc5ccncc5)ccn4n3)c2)cc1	18.4µM*	14.6µM*	13µM*	nt	23.1µM*	-59.8*
CC1=C(C(=O)c2ccccc2)C(c2ccc(OC(F)F)cc2)NC(=S)N1 (stereo unspecified)	?	?	?	-7.0%	14.6µM*	?
COc1ccccc1-c1csc(C(O)c2cccc(Cl)c2)n1 (stereo unspecified)	4.0%	20.6µM*	?	nt	-4.6%	-3.5
COc1ccc(CCNc2ccc(C(CC(N)=O)NC(=O)Cc3ccc(Br)cc3)cc2[N+](=O)[O-])cc1 (stereo unspecified)	0.0%	?	-29.4%	-6.4%	2.6%	29.9
OC[C@@H]1[C@@H](c2ccc(Cl)cc2)C(c2cccc(Cl)c2)=NN1c1ccccc1	?	20.6µM*	13µM*	-6.7%	-27.7%	?
O=[N+]([O-])c1ccc(N2CCN(c3ccccc3O)CC2)cc1	5.8%	5.0%	-12.7%	-4.9%	11.4%	-76.1*
O=C(N/N=C/C(Cl)=C\c1ccccc1)c1cnccn1	-2.9%	18.4µM*	20.6µM*	?	15.3%	-81.9*
Cc1sc2nc(-c3ccc(Br)cc3)oc(=O)c2c1C	17.5%	-2.8%	-6.9%	16.9%	1.2%	12.1
CCOC(=O)C1=C(C)N=c2s/c(=C\c3ccc(OCC(=O)O)cc3)c(=O)n2C1c1ccccc1OC (stereo unspecified)	6.9%	-10.3%	-22.4%	-6.0%	6.6%	-5.7
CCOC(=O)c1c(C)[nH]c(C)c1C(=O)CSc1nc2ccccc2c(=O)n1-c1ccc(C)cc1	5.5%	8.5%	10.1%	?	3.4%	-2.2
O=C(CSc1nnc2c(n1)[nH]c1ccccc12)Nc1ccc(N2CCOCC2)cc1	3.5%	?	?	-15.9%	-2.7%	48.1
CN(C)C(=O)c1ccc(-c2cc(N(C)Cc3ccco3)ncn2)cc1	nt	-6.5%	-3.7%	nt	nt	nt
O[C@H]1CN(CC2CCCCC2)[C@@H](c2ccc(Cl)cc2)C[C@@H]1n1cc(C2CC2)nn1	?	?	?	nt	?	-15.3
Cn1c(=O)c2c(nc(SCCCC#N)n2Cc2c(F)cccc2Cl)n(C)c1=O	1.0%	?	?	16.4µM*	-4.4%	10.1

Assay outcomes as filed in PubChem BioAssay.
